Screening results: PubChem, several laboratories
The full list was thinned out, with hits kept by preference.
GluA2 TARP mod – modulators of AMPA receptor GluA2-stargazin complexes; calls only at 30 µM; O88602+P19491; hit rate 3.5% among 40,000; HEK293 GluA2+stargazin, membrane potential dye (FDSS), glutamate EC50; hits were called plate by plate, in both directions; AID 1259245;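 active = any of four per-well response measures lying three or more SD from its plate-wide compound average, in either direction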
GIRK2 activator – Activators of human GIRK2-containing channels; HEK293 GIRK2/NPY4 cells, thallium flux fluorescence; activation (% efficacy), % for hits at 37.5 µM; 34,000 tested, under 10 active; AID 1259324;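 active = primary screen hit, no activity in plain HEK293 cells, and in GIRK2-only cells above 5% efficacy rising with concentration; inactive = the rest, including fluorescent compounds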;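 note: efficacy is normalized control-subtracted fluorescence 15 s after thallium addition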
Each line names hits and unclear results; the compound was inactive in the other large screens.

COc1cc(OC)cc(C(=O)Nc2nnc(-c3ccc(OC)c(OC)c3)o2)c1	GluA2 TARP mod active
CCOC(=O)Cn1c(=O)c2c(nc3n(-c4ccc(CC)cc4)c(C)c(C)n23)n(C)c1=O	none (no result: GIRK2 activator)
Cc1cc(C)c2c(n1)nn1c(NCCCN(C)C)cc(C)nc21	GluA2 TARP mod active
NC(=O)c1ccc(NC(=O)Cn2c3c(c(=O)n(C4CCCCC4)c2=O)CCC3)cc1	none
CCC(C)NC(=O)c1cc2cccc(OC)c2oc1=O (stereo not given)	none
COCC(C)NC(=O)C(=O)NCc1cccs1 (stereo not given)	none
COc1ccc(OC)c2sc(N(CCN3CCOCC3)C(=O)/C=C/c3ccc([N+](=O)[O-])cc3)nc12	none
CSc1ccccc1CN1CCC(CNC(=O)c2cnc3ccccc3n2)CC1	none
CC(=O)N1CCN(c2ccnc3c2c(=O)n(CC(=O)c2ccc(Cl)cc2)c(=O)n3C)CC1	none (no result: GIRK2 activator)
Cc1noc(C)c1S(=O)(=O)NC1(c2nc(-c3cnccn3)no2)CCCCC1	none
CCOc1ccc(C(O)=C2C(=O)C(=O)N(c3cc(C)on3)C2c2ccccc2)cc1 (stereo not given)	none (no result: GluA2 TARP mod)
Cc1ccc(C(=O)Oc2c(S(=O)(=O)c3ccc(C)cc3)c(C)nn2C(C)(C)C)cc1	none (no result: GIRK2 activator)
C=CCn1c(=O)c2c(nc3n(-c4ccccc4OCC)c(C)cn23)n(C)c1=O	none (no result: GIRK2 activator)
Cc1cc(C(=O)N2CCCC(c3nn(C)c(=O)n3-c3ccccc3)C2)c(C)o1 (stereo not given)	none
COc1ccc(NC(=O)C(=O)c2cn(CC(=O)N3CCOCC3)c3ccccc23)cc1	none (no result: GIRK2 activator)
COc1ccc(Nc2nc(N3CCNCC3)nc3ccccc23)c(OC)c1	GluA2 TARP mod active (no result: GIRK2 activator)
COc1ccc(NC(=O)CSc2ccc(NC(=O)c3ccccc3)nn2)c(OC)c1	none
CCOc1ccc(OCCNC(=O)c2ccc([N+](=O)[O-])cc2)cc1	GluA2 TARP mod active
CC(C)CNC(=O)c1cc2c(=O)n(C)c(=O)n(C)c2s1	none
CC(C)N(Cc1ccccc1)C(=O)C(=O)c1c[nH]c2ccccc12	none (no result: GIRK2 activator)
CC1=NN(c2ccccc2)C(=O)C1C(=O)c1ccc(Br)o1 (stereo not given)	GluA2 TARP mod active
CCSc1nc(N)c2c(n1)NC1=C(C(=O)CC(C)(C)C1)C2c1cccnc1 (stereo not given)	none (no result: GIRK2 activator)
CC(C)c1nnc(C2CCN(C(=O)C3CCN(S(C)(=O)=O)CC3)CC2)o1	none
CN1C(=O)C2C(c3ccc([N+](=O)[O-])cc3)NN(C)C2C1=O (stereo not given)	GluA2 TARP mod active (no result: GIRK2 activator)
O=C(NCC1CCN(C(=O)c2cc3ccccc3o2)CC1)c1ccc2nsnc2c1	GluA2 TARP mod active
CN1CC(c2nc3ccccc3n2Cc2ccccc2F)CC1=O (stereo not given)	none (no result: GIRK2 activator)
COc1c2c(cc3c1C(CC(=O)c1ccccc1)N(C)CC3)OCO2 (stereo not given)	GluA2 TARP mod active (no result: GIRK2 activator)
CN(CC(=O)NCc1nn(C)c(=O)c2ccccc12)S(C)(=O)=O	none
Cn1c(C2CC(=O)N(CCc3ccccc3)C2)nc2ccccc21 (stereo not given)	none (no result: GIRK2 activator)
O=C(NCCc1ccccc1)NCC1(O)CCCC1	none
Cc1ccc(C)c(N2CCN(c3ccc(S(=O)(=O)c4ccccc4)nn3)CC2)c1	GluA2 TARP mod active
O=C(NCc1ccccc1Cl)c1cc(-c2ccc(F)cc2)c[nH]1	none
Cc1cc(NC(=O)C(=O)NCC2CCN(C(C)C)CC2)c2ccccc2n1	GluA2 TARP mod active
COc1ccc(S(=O)(=O)N(C)CCCC(=O)O)cc1N(C)S(=O)(=O)c1ccccc1	none (no result: GIRK2 activator)
Cc1ccc(C(=O)Nc2nnc(-c3cccs3)o2)cc1	none (no result: GIRK2 activator)
CN1C(=O)Cc2cc(NC(=O)Nc3cccc(Cl)c3)ccc21	GluA2 TARP mod active
CCN(CC)S(=O)(=O)c1ccc(C(=O)Nc2cc(-c3cccs3)nn2CCO)cc1	GluA2 TARP mod active
Cc1cc(N(C)C)nc(NCCNC(=O)Nc2cccc(C(F)(F)F)c2)n1	GluA2 TARP mod active
COc1ccc(-c2nnc(NC(=O)Cc3ccc(C)cc3)o2)c(OC)c1	none
CC(C)N(C(=O)C(=O)c1c[nH]c2ccccc12)C(C)C	none (no result: GIRK2 activator)
CC(c1ccccc1)N1C(=O)CC(N2CCOCC2)C1=O (stereo not given)	GluA2 TARP mod active (no result: GIRK2 activator)
CCOc1cccc2sc(N(Cc3ccccn3)C(=O)c3nn(C)cc3C)nc12	GluA2 TARP mod active
COc1ccc(NC(=O)CSc2nnc(C)c3ccccc23)c(OC)c1	none
C=CCN1CC(c2nc3ccccc3n2Cc2ccc(Cl)cc2)CC1=O (stereo not given)	GluA2 TARP mod active (no result: GIRK2 activator)
O=C(Nc1ccc2cn[nH]c2c1)c1ccc2nc[nH]c2c1	none
CSc1ccccc1C(=O)NCC1CCN(C(=O)c2ccccc2F)CC1	none
CCc1cnc2c(c1SCC(=O)N1CCN(c3ccccc3)CC1)c(=O)n(C)c(=O)n2C	none
O=C(CCSc1ccc(Cl)cc1)Nc1nnc(-c2ccccn2)o1	none
Cc1cc(NC(=O)C(=O)NCC(c2cccs2)N2CCOCC2)c2ccccc2n1 (stereo not given)	GluA2 TARP mod active (no result: GIRK2 activator)
CC(O)CNc1nc2c(c(=O)[nH]c(=O)n2C)n1Cc1ccc(F)cc1 (stereo not given)	none
